From PubChem
The list is not random: actives were taken first. Their share in the collection is about 2.2%.
M4 PAM = potentiates acetylcholine response at human M4 receptor. P08173. CHO-K1 hM4/Gqi5, Fluo-8 calcium fluorescence, ACh EC20; 0% = ACh EC20, 100% = maximal ACh. activation, % at 3 µM. hit rate 0.4% among 360,000. AID 624126;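 active means activation above its plate's cutoff, the mean activation of sample wells plus 3 SD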
CHRM1 PAM = human CHRM1 positive allosteric modulation; hit rate 0.088% among 360,000; AID 588819; activation, % at 3 µM; CHO-K1 hM1, Fluo-8 calcium fluorescence, ACh EC20; 0% = ACh EC20, 100% = maximal ACh; P11229; in the data active means activation above about 19%, passing the limit was not always enough
Target sequence (P11229 whole entry, looked up): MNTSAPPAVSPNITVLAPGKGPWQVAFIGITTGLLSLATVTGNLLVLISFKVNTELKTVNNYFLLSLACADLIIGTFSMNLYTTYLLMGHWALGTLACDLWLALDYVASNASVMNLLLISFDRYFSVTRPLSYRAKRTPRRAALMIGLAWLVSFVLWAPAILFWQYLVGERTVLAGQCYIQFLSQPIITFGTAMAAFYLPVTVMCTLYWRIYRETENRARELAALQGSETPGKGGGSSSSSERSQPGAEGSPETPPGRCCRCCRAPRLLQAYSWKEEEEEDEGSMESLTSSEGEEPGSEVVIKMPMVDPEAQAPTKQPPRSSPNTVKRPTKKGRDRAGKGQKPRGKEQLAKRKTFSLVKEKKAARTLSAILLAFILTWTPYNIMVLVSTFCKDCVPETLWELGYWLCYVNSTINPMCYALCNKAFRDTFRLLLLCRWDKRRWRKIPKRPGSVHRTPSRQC
M1 antag = human CHRM1 antagonism; CHO-K1 hM1, Fluo-8 calcium fluorescence, ACh EC80 antagonist; inhibition, % at 3 µM; hit rate 1.3% among 360,000; AID 588852;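 active means percent inhibition above its own plate's cutoff, namely the mean of that plate's compound wells plus 3 SD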;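 further: peak over basal fluorescence ratio during 140 s after agonist addition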
CHRM4 antagonist = blocks acetylcholine activation of human M4 receptor; P08173; CHO-hM4 cells, ACh EC80, Fluo-8 calcium fluorescence; inhibition, % at 3 µM; hit rate 0.73% among 360,000;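 active means inhibition above its plate's cutoff, the mean inhibition of sample wells plus 3 SD, cut at about 27% in these data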
M4 ag = CHRM4 agonism in calcium assay; P08173; activation, % at 3 µM; CHO-K1 hM4/Gqi5, Fluo-8 calcium fluorescence; vehicle 0%, full acetylcholine response 100%; hit rate 0.14% among 360,000;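 active means activation above the run mean over all test wells plus 3 SD, cut at about 32% in these data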;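 further: peak over basal fluorescence ratio per well then scaled between controls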
CHRM1 agonist = activates human CHRM1 receptor | P11229 | CHO-K1 hM1, Fluo-8 calcium fluorescence, agonist mode; 0% DMSO, 100% acetylcholine EC100 | activation, % at 3 µM | hit rate 0.33% among 360,000;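 active means activation above the run's mean compound activation plus 3 SD, cut at about 16% in these data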;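 further: peak over basal fluorescence ratio within a 140 s kinetic read after compound addition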
Each line names hits and unclear results; the compound was inactive in the other large screens.

COc1ccc(CNC(=O)Cn2nc(Cc3cccnc3)c3ccccc3c2=O)cc1	none
Cc1cc(-c2ccc(C)c(S(=O)(=O)NCC3CCN(Cc4ccc(F)cc4)CC3)c2)on1	none
S=c1nc2c(n[nH]1)c1ccccc1n2CCc1ccccc1	CHRM1 agonist 20
CCCCOC(=O)/C=C/c1c(C)[nH]c(=O)[nH]c1=O	M4 PAM 22
CC(C)C[C@H](NC(=O)c1nc[nH]c1C(=O)N1CCN(C(=O)OC(C)(C)C)CC1)C(=O)OC(C)(C)C	M4 PAM 25.3
CCO[C@@H]1OC(C(=O)NCc2ccccc2)=C[C@H](c2ccc(Br)cc2)[C@H]1CCCO	M1 antag 68
CC(=O)c1ccc(NC(=O)c2ccc(C)c(S(=O)(=O)N3CCOCC3)c2)cc1	none
O=C(CN1CCOCC1)Nc1ccccc1-c1ccccc1	none
CC(C)NC(=S)NC(=O)c1ccc(Cl)cc1Cl	none
Cc1ccnc(NC(=O)Cc2ccc(-c3ccccc3)cc2)c1	none
CC(C)NC(=O)C1(C)CCN1C(=O)c1cccc(Cl)c1 (stereo not given)	none
CCOC(=O)C1=C(CC)Nc2ccccc2N/C1=N\S(=O)(=O)c1cc(Br)ccc1Br	M1 antag 34
CC(C)CC(NC(=O)OC(C)(C)C)c1cn([C@@H](Cc2cc3ccccc3[nH]2)C(=O)N2CCN(C(=O)OC(C)(C)C)CC2)nn1 (stereo not given in full)	none
OC[C@H]1O[C@@H](n2cnc3c(NCc4ccco4)ncnc32)[C@H](O)[C@@H]1O	CHRM1 agonist 35
COc1ccc(F)cc1S(=O)(=O)N1CCC2(CC1)OCCN2S(=O)(=O)c1cccs1	none
CCCCC(=O)NC(=S)NNC(=O)c1ccc(Cl)cc1Cl	CHRM1 agonist 25
Cc1c(NC(=O)c2cc(C(C)C)on2)c(=O)n(-c2ccccc2)n1C	M1 antag 36
CC(/C=N/n1c(-c2cc(C)[nH]n2)n[nH]c1=S)=C\c1ccco1	none
S=C(c1ccccc1)N1CCCc2ccccc21	M4 PAM 38
CCCn1nnc2c(=O)oc3ccccc3c21	none
O=c1c2ccccc2n2c(-c3cccc(F)c3)nnc2n1Cc1ccccc1	M4 PAM 21
CCc1ccc(NC(=S)NC2CC3CCCC(C2)N3Cc2cccs2)cc1 (stereo not given)	M1 antag 27
CCOC(=O)c1c(NC(=S)N2CCN(C)CC2)sc2c1CCN(C(=O)OCC)C2	M4 PAM 12, CHRM1 agonist 23
O=C(Nc1cc(Cl)ccc1N1CCOCC1)c1ccncc1	none
Nc1n[nH]c2cccc(Cl)c12	none
CCOc1ccc(C(=O)N2CCN(c3cnn(-c4ccccc4)c(=O)c3Cl)CC2)cc1	none
O=C(Nc1ccc(Cl)cc1)c1cc(S(=O)(=O)N2CCCCC2)ccc1N1CCOCC1	none
CC(=O)c1ccc(-n2cc(-c3ccc(C(C)(C)C)cc3)[n+]3c2SCCC3)cc1	M1 antag 39
Cc1cc(N/C(=N\S(=O)(=O)c2ccc(F)cc2F)c2ccccc2)no1	M4 PAM 19.9
CNC(=O)NC(=O)C(C)OC(=O)CCCc1nc2ccccc2s1 (stereo not given)	none
Cn1nc(CC(=O)Nc2ccc3c(c2)OCCO3)c2ccccc2c1=O	M1 antag 30.9
CCC[C@@H](CN1CCC[C@H]1CN1C(N)=NC[C@H]1CC(C)C)N1C[C@@H]([C@H](C)CC)N(CCCC2CCCC2)C1=N	M1 antag 59
Cn1cnc([N+](=O)[O-])c1S(=O)(=O)Oc1ccc(Cl)cc1	CHRM4 antagonist 28
O=C(CCNC(=O)c1ccc([N+](=O)[O-])cc1)NNC(=O)c1ccccc1F	M4 PAM 26.0
CC(C)C(=O)Nc1ccc(C(=O)NNC(=S)NC(=O)c2cccs2)cc1	none
CSCCC(NS(=O)(=O)c1cccc(C(F)(F)F)c1)C(=O)N(C)Cc1ccc2c(c1)OCCO2 (stereo not given)	M1 antag 38
COc1ccc(-n2c(C)c(C(C)=O)c(C(C)=O)c2C)cc1OC	M4 PAM 17
O=C(O)Cn1c(C(F)(F)F)nc2ccccc21	CHRM4 antagonist 32
Cc1ccccc1S(=O)(=O)Cc1ccc(C(=O)NC2CCCC2)o1	none
O=C(Nc1ccc(Cl)cc1C(=O)NCCN1CCOCC1)c1ccc(Cl)cc1Cl	none
Cc1ccc(C)c(OCc2cc(C(=O)NC3CCN(Cc4ccccc4)CC3)no2)c1	M1 antag 32
O=C(C[n+]1ccccc1)c1ccc(-c2ccccc2)cc1	M1 antag 40
C/C(=N\NC(=O)c1ccc(NS(=O)(=O)c2cccs2)cc1)c1cccs1	none
COc1ccc(NC(=O)c2c(NC(=O)CNCc3ccco3)sc3c2CCC3)cc1	none
COc1ccc(NC(=O)C2(c3ccccc3)CCCC2)cc1	none
COc1ccc(NC(=O)CCN2CCOCC2)c(OC)c1	none
CCCCN(CC(=O)NC1CC1)S(=O)(=O)c1ccc(OCC)cc1	CHRM4 antagonist 28.6
O=C(O)c1cn2c3c(ccc(Cl)c3c1=O)OCC2	CHRM1 PAM 26.0
O=C(COC(=O)C1CC(=O)N(Cc2ccco2)C1)Nc1ccccc1[N+](=O)[O-] (stereo not given)	none
Oc1ccc(N=Nc2c(O)ccc3ccccc23)cc1	M4 PAM 31
O=C(Nc1ccc(N2CCCC2)cc1)c1ccc(Cl)cc1Cl	none
CCN(C(=O)COC(=O)c1cccnc1)c1cccc2ccccc12	none
O=C(CN1CCCCCC1)Nc1ccc(Oc2ccccc2)cc1	M1 antag 42
Nc1nonc1-n1nnc(C(=O)N/N=C/c2ccoc2)c1-c1ccccc1	CHRM1 agonist 16
CC1CCCN(C(=O)CN2CCN(C(=O)c3ccco3)CC2)C1 (stereo not given)	none
CCCCN1CCc2c(c3ccccc3n2Cc2ccccc2)C1	none
COc1ccc(Oc2coc3cc(OC(=O)c4cccs4)ccc3c2=O)cc1	none
Cn1c(SCC(N)=O)nnc1-c1ccc(S(=O)(=O)N2CCCC2)cc1	none
c1ccc(C2[C@H]3CN(Cc4cccnc4)[C@H](c4ccccc4)C34CC2(c2cccnc2)C4)cc1 (stereo not given in full)	M1 antag 40
O=C(NNC(=O)c1ccc([N+](=O)[O-])cc1)c1ccc(Br)cc1	none
CCOC(=O)C1CCN(C(=O)CCCN2C(=O)c3ccccc3C2=O)CC1	none
CN1CCC(OC(c2ccccc2)c2ccc(Cl)cc2)C1 (stereo not given)	M1 antag 100, CHRM4 antagonist 58
COc1ccc(C(=O)CSc2nnc(CNC(=O)c3ccco3)n2C)cc1OC	none
O=C(Cc1ccccc1)Nc1cccc(-c2nnc(-c3ccco3)o2)c1	none
Cc1ccc(C(=O)NC(=S)NNC(=O)c2ccccc2)cc1	M4 ag 87, CHRM1 agonist 36
